{"source": "PubChem BioAssay AID2284370", "about": "(EPA ToxCast)", "note": "Results filed as inconclusive are left out. Active and inactive are the calls of the source. Rule for the calls: active = hit-call score of the fitted dose curve at least 0.9, where 1 is the maximum; inconclusive = response in the unintended direction; inactive = score below 0.9.", "data": [{"molecular_target": "human Androgen Receptor (AR), AR (gene 367) (UniProt P10275)", "sequence (P10275 whole entry, looked up)": "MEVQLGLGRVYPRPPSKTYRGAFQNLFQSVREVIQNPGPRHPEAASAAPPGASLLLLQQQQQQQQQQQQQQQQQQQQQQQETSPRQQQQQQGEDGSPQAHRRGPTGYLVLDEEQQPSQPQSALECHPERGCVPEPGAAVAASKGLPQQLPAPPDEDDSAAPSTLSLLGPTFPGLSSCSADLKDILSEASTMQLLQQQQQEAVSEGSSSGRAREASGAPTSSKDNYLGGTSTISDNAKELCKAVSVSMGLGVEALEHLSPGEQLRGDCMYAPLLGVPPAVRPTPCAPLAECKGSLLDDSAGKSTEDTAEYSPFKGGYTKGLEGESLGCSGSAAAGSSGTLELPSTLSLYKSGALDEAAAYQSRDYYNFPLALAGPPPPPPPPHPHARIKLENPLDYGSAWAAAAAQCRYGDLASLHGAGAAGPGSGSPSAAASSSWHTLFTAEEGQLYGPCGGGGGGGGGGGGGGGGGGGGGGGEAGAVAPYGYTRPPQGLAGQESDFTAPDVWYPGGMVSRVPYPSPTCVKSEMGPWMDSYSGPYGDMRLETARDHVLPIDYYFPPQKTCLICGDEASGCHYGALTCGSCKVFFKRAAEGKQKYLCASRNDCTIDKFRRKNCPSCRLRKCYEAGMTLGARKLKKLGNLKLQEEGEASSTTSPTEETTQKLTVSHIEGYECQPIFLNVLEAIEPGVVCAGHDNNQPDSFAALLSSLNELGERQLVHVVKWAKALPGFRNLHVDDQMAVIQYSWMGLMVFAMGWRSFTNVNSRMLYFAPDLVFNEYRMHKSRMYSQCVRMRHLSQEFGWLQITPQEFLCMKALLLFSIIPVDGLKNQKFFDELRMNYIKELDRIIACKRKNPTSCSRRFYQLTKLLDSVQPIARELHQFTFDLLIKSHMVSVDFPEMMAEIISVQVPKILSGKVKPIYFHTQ", "assay": "ATG_hAR_EcoTox2: Attagene TRANS-FACTORIAL EcoTox-2 HepG2 Assay for human Androgen Receptor (AR)", "protocol": "ATG_EcoTox2 is a cell-based, multiplexed assay created by modifying the existing Attagene TRANS-FACTORIAL system to include a panel of nuclear receptors from some or all the following species: human (Homo sapiens), african clawed frog (Xenopus laevis), rainbow trout (Oncorhynchus mykiss), japanese medaka (Oryzias latipes), and zebrafish (Danio rerio). The ECOTOX2-FACTORIAL format uses HepG2, a human liver cell line, with measurements taken at 24 hours after chemical dosing in a 24-well plate. ATG_hAR_EcoTox2 is one of 29 assay components calculated in the ATG_EcoTox2 assay. It is designed to make measurements of mRNA induction, a form of inducible reporter, as detected with fluorescence intensity signals by Reverse transcription polymerase chain reaction (RT-PCR) and Capillary electrophoresis technology.The assay endpoint ATG_hAR_EcoTox2 was analyzed in the positive analysis fitting direction relative to DMSO as the negative control and baseline of activity. Using a type of inducible reporter, measures of mRNA for gain-of-signal activity can be used to understand the reporter gene at the transcription factor-level as they relate to the gene AR. Furthermore, this assay endpoint can be referred to as a primary readout, because this assay has produced multiple assay endpoints where this one serves a reporter gene function. To generalize the intended target to other relatable targets, this assay endpoint is annotated to the nuclear receptor intended target family, where the subfamily is steroidal.\nHuman liver HepG2 cells are transiently transfected with multiple reporter transcription units (MRTUs) in 6-well plates using FuGene 6 reagent (Roche; 3 ml FuGene/1 mg DNA). The MRTU constructs are regulated by a cis-regulating element (promoter). Each RTU expresses a GAL4-UAS that regulates the transcription of a nearby target reporter gene sequence. A major difference between the CIS and TRANS system is that in CIS activities of endogenous TFs are measured, whereas the TRANS assay evaluates changes in activities of exogenous, chimeric NR-Gal4 proteins. […] At the end of 24 hour incubation, total RNA was isolated using TriZol reagent (Invitrogen). The isolated RNA is then reverse-transcribed using oligo(dT) primer and Mo-MLV reverse transcriptase (Invitrogen) with DNAse I (Ambion) treatment for 30 min. The one-tenth of the produced cDNA was amplified by PCR using Taq DNA polymerase (Invitrogen) and two reporter sequence-specific primers. […] The fragments were purified using Qiaquick PCR columns (Qiagen), analyzed on an ABI 3130xL genetic analyzer (Applied Biosystems) with peak positions identified by using a set of X-rhodamine (ROX)-labeled MapMarker1000 molecular weight standards (BioVentures). […]", "values": [{"compound": "CC(c1cc2ccccc2s1)N(O)C(N)=O", "note": "(centres undefined)", "outcome": "inactive"}, {"compound": "Cc1ccc(C)c(OCCCC(C)(C)C(=O)O)c1", "outcome": "inactive"}, {"compound": "CC(C)OC(=O)C(C)(C)Oc1ccc(C(=O)c2ccc(Cl)cc2)cc1", "outcome": "inactive"}, {"compound": "CC(C)(Oc1ccc(C2CC2(Cl)Cl)cc1)C(=O)O", "note": "(centres undefined)", "outcome": "inactive"}]}]}
